Hit rate of the full screen: of about 69,000 compounds, about 8,600 (12%) showed an effect of 50% or more. This is one part of a sample in which strong results are shown more often than they occur.

This assay relates to Plasmodium berghei. In words: Screen against P. berghei liver stage (PbLuc), transformed with Luciferase, at 10uM. Particulars: tested at 10 uM. It counts as functional, HepG2.
Regarding `O=C(C1CC=CC1)N1CCC2(CCN(Cc3cccc(F)c3)CC2)C1`, the INHIBITION was determined as 59.8%. With `COc1ccccc1N1CCC(CNCc2cccc(C#N)c2)C1` (stereo unspecified) the figure was 53.3%; with `COc1c(CNCc2cccc(Cn3ccnc3C)c2)c(C)nn1C`, 43.3%. With `Cc1cc(-c2cc(S(=O)(=O)N3C[C@H](C4CC4)[C@@H](N)C3)c(C)s2)[nH]n1` the figure was 25.5%.

`CCc1nnc(C2Cc3ccccc3CN2Cc2ncc(Cl)n2C)o1` (stereo unspecified): the INHIBITION is given as 1.84%. `COCCn1c(CN2CCCCO2)cnc1S(=O)(=O)CC1CCCCC1`: the INHIBITION is reported as -2.13%. The result for `Cc1ccc(S(N)(=O)=O)cc1C(=O)NC1CCCC1` reads 12.2%; that for `COCCN1CCc2cc(C(=O)N(C)C)c(NCC3CC3)nc2CC1`, -27.9%; that for `O=C(NCc1cccnc1)c1nc2c(s1)CCCN2c1ncccn1`, 26.3%. The result for `Cc1nc(C)c(S(=O)(=O)NC(=O)c2sccc2C)s1` reads 51.5%; that for `O=C(NC1CC1)c1cc(NC(=O)N2CCSCC2)ccc1Cl`, 57.6%. The result for `Cc1cccc2c1cnn2CCCNC(=O)C1CC1` reads 66.5%; that for `NC(=O)c1cc(C2CCCN(Cc3ccc4c(c3)OCCO4)C2)n[nH]1` (stereo unspecified), 11.8%; that for `CC(C)C(=O)N1CC[C@H]2N(C)CC[C@@]2(C(=O)Nc2cccnc2)CC1`, -22.2%. For `O=C(Nc1nccs1)C1CCN(Cc2cccc3c2OCCO3)CC1`, the INHIBITION was found to be 37.6%. With `Cc1nccn1CCCC(=O)N1CCC(N(C)c2cccnn2)CC1` the figure was 12.7%; with `Cc1ccoc1C(=O)N1CC[C@@]2(C[C@H](NS(C)(=O)=O)CCO2)C1`, 18.5%. With `Cn1ncc2c1NC(=O)CC2c1c(Cl)cccc1Cl` (stereo unspecified) the figure was 25.1%. With `CC(C)OCCC(=O)N1CCN(CC(O)c2ccccc2)CC1` (stereo unspecified) the figure was -12.5%. With `COc1ccc(-c2noc(CN3CC(n4cccn4)C3)n2)c(OC)c1`, the INHIBITION came to -18%. The result for `Cc1cc(CNC(C)Cn2cncn2)ccc1Br` (stereo unspecified) reads 41.4%; that for `O=C(c1cccnc1)N1CCOCC2(CCN(c3ncccn3)C2)C1` (stereo unspecified), -62.6%; that for `Clc1snnc1CN1CCCCC1Cn1cncn1` (stereo unspecified), 10.8%. With `Cc1ccc(-c2cc(CNc3ncnc4c3CCNCC4)no2)cc1` the figure was 93.1%; with `Cc1cccc(CNCC2COC3(CCCCC3)O2)c1C` (stereo unspecified), -3.77%. With `Cc1nc(COC[C@]23COC[C@H]2CN(Cc2ccoc2)C3)cs1` the figure was -14%; with `CN1CC(=O)N(c2cnn(C)c2)CC12CCN(Cc1ccccc1)C2` (stereo unspecified), 21.8%.

For the compound `Cn1nc(CNC(=O)CC#N)c2c1CN(CC1CC1)CC2`, the INHIBITION is on record as 16.9%. With `COC1CN(C(=O)NC2CCCC2)CCC(=O)N(C)c2ccccc21` (stereo unspecified) the figure was 56.3%; with `CN(C)C(=O)N1CCC2(CC1)CCN(Cc1ccccn1)C2=O`, 20.5%.

`CCc1ccc(C2CCCN2C(=O)Cc2ccc(NC(C)=O)cc2)o1` (stereo unspecified): the INHIBITION is listed as 65.8%. The result for `Cc1ncc(CNc2cnccc2CO)s1` reads -37.7%. The result for `Cc1nc(Cn2c3c(ccc2=O)CCN(CC2CC2)CC3)cs1` reads -8.85%; that for `CC(=O)N1N=C(c2cccs2)OC1C(=O)Nc1ccccc1` (stereo unspecified), -4.32%; that for `COC[C@@]12CCO[C@@H]1CCN(C(=O)C1CCOCC1)C2`, 13.1%. `c1csc(CN2CCCN(c3ncnc4[nH]ccc34)CC2)c1`: the INHIBITION is 38.4%. For the compound `COC(=O)c1ccc(N(C(=O)c2cccnc2C)C(C)C)c(C)c1`, the INHIBITION amounted to -4.63%. The result for `CCC(C)Nc1ccc(-c2nc(-c3cccc(OC)c3OC)no2)cn1` (stereo unspecified) reads 33.9%; that for `Cc1n[nH]c(C)c1C1COCCN1C(=O)Cc1ccccc1F` (stereo unspecified), 83.4%. The result for `CCc1cc(=O)n(CC(=O)N2CCCCC2)c(-c2cccc(F)c2)n1` reads 44.1%. The result for `CCC(=O)N1CCN(c2ncnc3cc4c(cc23)OCCO4)CC1` reads 41.6%. As for `Cc1n[nH]c(C)c1CCC(=O)NCC1CCCN(C2CCCC2)C1` (stereo unspecified), the INHIBITION is 38.6%. The result for `CN(Cc1ccco1)C(=O)CN1CCOC(Cn2cccn2)C1` (stereo unspecified) reads -53.5%; that for `COCC(=O)NC[C@]12COC[C@H]1CN(Cc1ccc3c(c1)OCO3)C2`, 0.453%. With `CS(=O)(=O)N1CCCC12CCCN(C(=O)c1ccnnc1)C2` (stereo unspecified), the INHIBITION was 26.4%. The result for `CN(C)CCn1c(=O)oc2ccc(NC(=O)CC(C)(C)C)cc21` reads -3.95%; that for `Cn1cnnc1C1CCN(c2cncc(-n3cccn3)n2)CC1`, -8.19%; that for `COc1ccc(Br)c(C(=O)NCC2CC2)c1`, 90.2%. With `CCN1CCC(CC(=O)NCCc2nc(O)cc(O)n2)CC1` the figure was -16.3%; with `CCOC(=O)CSc1nnc([C@@H](N)C(C)C)o1`, 2.49%; with `O=C(Cc1ccccn1)N1C[C@@H](Oc2cccnc2)[C@H]2OCCC[C@H]21`, 5.04%. With `OC1(CN2CCN(c3cccc(C(F)(F)F)c3)CC2)CNCCOC1` (stereo unspecified) the figure was 41.5%; with `CS(=O)(=O)N1CCC2(CC1)COC(COc1ccccn1)C2` (stereo unspecified), -27.9%; with `CN(C)c1cc(C(=O)N2CCCCC2)ccn1`, 2.7%. On to `Cc1cnc(-c2nc(C3CCN(Cc4ccccc4C)CC3)no2)cn1`, for which the INHIBITION is reported as 19.36%.

With `O=C(CCc1ccc(Br)cc1)NCCc1nnc[nH]1`, the INHIBITION is recorded as -7.12%. The result for `CC(C)NC(=O)c1nnn(-c2cccc(C(F)(F)F)c2)c1C1CC1` reads 58.5%; that for `CCc1ccc(C(=O)N2CCC(N(C)C(=O)OC(C)(C)C)C2)o1` (stereo unspecified), 71.2%. The result for `Cc1occc1CNC(=O)C1CCN(C(=O)OC(C)(C)C)C1` (stereo unspecified) reads -2.27%. With `Cc1cccc(N2CCCN=C2NC(=O)c2cccc(Cl)c2)c1` the figure was -25.5%; with `CCc1noc(C(C)SCCS(C)(=O)=O)n1` (stereo unspecified), 64.6%.

For the compound `CO[C@@]1(C)C[C@@H](O)C12CCN(C(=O)c1ccccc1C(C)=O)CC2`, the INHIBITION is recorded as 40.7%. With `CN(C)C(=O)c1cc(-c2ccccc2)[nH]n1` the figure was -35%; with `CCOCC1CN(Cc2cnn(C)c2)Cc2ncn(C)c21` (stereo unspecified), 36.9%; with `NC(=O)N1CCC(C(=O)NCc2nncn2-c2ccccc2)CC1`, 38.5%. With `Cc1nnc(NCCC(=O)N(C)Cc2ccccc2)c(C#N)c1C` the figure was -5.65%; with `O=C(CN1CCN(c2ccc3nncn3n2)CC1)NC1CCCC1`, -0.219%; with `CNc1oc(COc2ccc3c(c2)OCO3)nc1C#N`, 41.5%. With `CCc1cc(CN(Cc2cccnc2)C2CN3CCC2CC3)on1` (stereo unspecified) the figure was 28.5%; with `CC(C)c1ccc(CCC(=O)N(C)C2CCN(C)C2=O)cc1` (stereo unspecified), 53.8%; with `COc1ccccc1N1CC(NC(=O)Cn2cc(C(C)C)nn2)CC1=O` (stereo unspecified), -14.2%.

For the origin of these results see ChEMBL document CHEMBL4513216, “Probing the Open Global Health Chemical Diversity Library for Multistage-Active Starting Points for Next-Generation Antimalarials” (ACS Infect Dis, 2020).
